# This is a sample that favours compounds with a hit; in the whole collection about 3% have one here.
# MITF act: activators of MITF-driven TRPM1 promoter activity in SK-MEL-5 cells | SK-MEL-5 TRPM1-promoter luciferase, 24 h; % of positive control, neutral wells = 0 | activation, % at 12.5 µM | hit rate 0.75% among 300,000 | AID 588334;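 active = mean activation of at least 80% with every replicate also reaching 80%; inconclusive = mean reaches 80% but some replicate falls short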;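 also: 0% = neutral control wells and 100% = parthenolide positive control wells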
# esBAF inh: blocks esBAF chromatin remodeling in mouse ES cells | Bmi1-luciferase knock-in reporter, 24 h; 100% = twice the neutral-well signal | reporter increase, % at 12.5 µM | hit rate 2% among 350,000 | AID 602393; in the data active = activation above about 40%; inconclusive = no clear call, values can overlap the other calls;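 also: 0% = median of the plate's neutral control wells and 100% = double that signal; a rise in the Bmi1 reporter signal indicates esBAF inhibition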
# C2C12 statin: suppressors of simvastatin-induced myotoxicity in C2C12 myotubes | ATP luminescence, 48 h; scaled: DMSO 0, geranylgeraniol control 100 | rescue of ATP level, % at 7.49 µM | hit rate 0.78% among 330,000;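 active = mean ATP rescue above about 67%, or every replicate alone reaching that limit, limit read from the data, passing the limit was not always enough; inconclusive = no clear call, values can overlap the other calls; inactive = mean under the limit and some replicate under it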;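 also: myotubes were challenged with 10 µM simvastatin during compound exposure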
# Wnt bcat act: activates Wnt/beta-catenin signaling in a reporter cell assay; activator, plate reader; activation, % at 9.35 µM; hit rate 1.2% among 300,000; in the data active = activation above about 30%, passing the limit was not always enough; inconclusive = no clear call, values can overlap the other calls;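 also: 0% = neutral control wells and 100% = positive control wells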
# An asterisk follows results filed as active; ? = inconclusive; · = no result given; ! = not active in a repeat.
SMILES,MITF act,esBAF inh,C2C12 statin,Wnt bcat act
C[C@H]1CN([C@@H](C)CO)C(=O)Cc2cc(NC(=O)CCCCCC(=O)Nc3ccccc3N)ccc2O[C@H]1CN(C)Cc1ccccc1,·,-12.9,73.4*,·
CCCC(=O)Nc1ccc2c(c1)C(=O)N(C)[C@@H]1CC[C@H](CC(=O)NCCN3CCCCC3)O[C@H]1CO2,·,-7.6,-4.2,·
N#C/C(=N\Nc1ccccc1[N+](=O)[O-])C(=N)N1CCCCC1,57.5,51.0*,-15.2,54.2*
COc1ccc(C(=O)N2CCc3ccc(NC(=O)c4ccccn4)cc3C2)cc1F,45.4,52.4*,7.5,14.2
O=C(Nc1ccc(Cl)cc1)c1csc([C@@H]2O[C@H](CO)[C@@H](O)[C@H]2O)n1,·,45.1*,-0.6,2.0
CC(=O)O/N=C(\N)c1ccc(-c2csnn2)cc1,43.3,54.0*,1.7,-1.0
Nc1ccc(OCc2ccccc2)cc1,18.3,16.7,11.2,-4.4
Nc1cc(-c2ccc(Cl)cc2)nn1-c1ccccc1,119.1*,58.0*,-0.7,48.6*
Cc1ccc(C)c(OCc2cc(C(=O)N3CCC(N4CCCC(O)C4)CC3)no2)c1 (stereo unspecified),9.5,0.8,-2.8,0.5
COCC(=O)N(C)C[C@@H]1Oc2cc(C#CCC(C)C)ccc2S(=O)(=O)N([C@H](C)CO)C[C@@H]1C,·,3.2,16.6,·
O=C1S/C(=C\c2ccc(N3CCOCC3)o2)C(=O)N1c1ccccc1,61.4,0.0,5.1,-3.6
C[C@@H]1CCCCO[C@H](CN(C)C(=O)Nc2ccc3c(c2)OCO3)[C@H](C)CN([C@@H](C)CO)C(=O)c2cc(NS(=O)(=O)c3ccc(F)cc3)ccc2O1,·,9.9,91.7*,·
COc1ccc(CN(C)C[C@@H]2Oc3ccc(NC(=O)CCC(F)(F)F)cc3CC(=O)N([C@H](C)CO)C[C@H]2C)cc1,·,-0.6,102.3*,·
O=C(C[C@@H]1CC[C@H]2[C@@H](COC[C@H](O)CN2S(=O)(=O)c2ccccc2)O1)NCC1CCCCC1,·,1.1,11.7,·
CCOC(=O)COn1c(=O)c(-c2cc3ccccc3o2)[n+]([O-])c2ccccc21,·,52.2*,3.7,20.6
Cc1nc(C)c(-c2ccc(SCc3ccccc3C)nn2)s1,55.8,51.6*,-3.2,9.2
C=C(C)C1CC=C(C)/C(=N/NC(=O)c2cccc([N+](=O)[O-])c2)C1 (stereo unspecified),2.2,0.1,-3.6,-3.0
Cc1ccc(S(=O)(=O)NCC[C@@H]2CC[C@@H](NC(=O)CC3CC3)[C@@H](CO)O2)cc1,·,-4.4,5.6,·
CCc1ccc2oc(=O)cc(CN(C)Cc3ccccc3)c2c1,3.1,11.0,12.9,·
Cc1cc2oc(=O)cc(CN(C)Cc3ccccc3)c2cc1C,·,48.4*,-3.3,7.6
Cc1ccc(-n2c(CSc3nc(C)cc(C)n3)n[nH]c2=S)cc1,1.9,·,·,-0.1
CCn1c(C(C)NC(=O)c2cccs2)nc2ccccc21 (stereo unspecified),0.0,-5.2,9.7,1.0
C[C@H](CO)N1C[C@H](C)[C@H](CN(C)C(=O)Nc2ccc(C(F)(F)F)cc2)Oc2c(NC(=O)Nc3ccc4c(c3)OCO4)cccc2C1=O,·,1.5,·,·
C[C@@H]1CN([C@@H](C)CO)C(=O)c2cc(-c3cccnc3)cnc2O[C@@H]1CN(C)C(=O)c1cccc(F)c1,·,2.4,-1.0,·
CCOc1ccc2nc(N3CCC(C(=O)Nc4nnc(CC)s4)CC3)sc2c1,34.2,48.0*,34.0,1.7
SMILES,MITF act,esBAF inh,C2C12 statin,Wnt bcat act
Cc1cc(C)n(CC(O)COc2ccc(Cl)cc2Cl)n1 (stereo unspecified),·,52.3*,1.2,5.2
CO[C@H]1CN(C)C(=O)c2cc(NC(=O)c3cc(C)on3)ccc2OC[C@H](C)N(C(=O)C2CC2)C[C@H]1C,·,2.2,-13.6,·
O=C(CC1SC(=O)N(c2ccccc2)C1=O)Nc1ccccc1 (stereo unspecified),-2.2,·,·,·
CN(/N=C/c1ccc(Cl)cc1Cl)c1ncc(Cl)cc1C(F)(F)F,-10.0,5.2,11.1,11.2
Cc1ccc(NC(=O)c2ccc3nc[nH]c3c2)cc1C,65.8,88.5*,2.6,8.8
COc1cc(SC)ccc1C(=O)OCC(=O)NC1CCCCC1,9.7,-4.8,-3.7,2.6
CC(=O)Nc1cc2nn(-c3ccccc3)nc2cc1C,6.9,8.0,-1.3,22.3
COC(=O)CSc1nc2ccc(C)cc2cc1C#N,52.7,·,·,67.1*
CCn1nc(C(=O)NNC(=O)c2ccccc2)c2ccccc2c1=O,29.0,45.5*,-3.6,11.9
COc1ccccc1CNc1nc2cc(-c3sccc3C)sc2c(=O)n1C,·,65.8*,-2.6,37.7*
O=C(CNC(=O)c1cccs1)c1ccc(Cl)cc1,130.1*,39.4,2.6,5.3

# Screens (PubChem BioAssay)
